Compound activity (PubChem BioAssay)
A selection: hits, their analogues and other compounds. The true share with any hit is near 3.8%.
PfHsp90 yeast 2: reduces growth (ATP signal) of yeast expressing P. falciparum Hsp90; inhibition, % at 9.4 µM; 0.32% of 310,000 active; S. cerevisiae expressing PfHsp90, BacTiter-Glo ATP, 48 h; yeast lacking PDR1 and PDR3 efflux regulators;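 active means every replicate shows inhibition above about 80%, whatever the replicate mean, limit read from the data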;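 further: 0% = DMSO neutral controls and 100% = 20 µM radicicol positive controls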
tim10-1 inh: growth inhibitors of tim10-1 mutant yeast. S. cerevisiae tim10-1 ts strain growth, BacTiter-Glo, 24 h. inhibition, % at 20 µM. 2.2% of 330,000 active. AID 463190;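 active means inhibition of at least 40%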;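 further: mutant grown at 25 °C; 0% = DMSO wells with yeast and 100% = wells holding no yeast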
TIM10 inh: TIM10 yeast growth inhibition | AID 463195 | inhibition, % at 10 µM | 1.4% of 330,000 active | S. cerevisiae TIM10 strain growth, BacTiter-Glo luminescence, 24 h;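 active means inhibition of 40% or more at the single tested concentration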;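 further: wild-type TIM10 isogenic control strain grown at permissive 25 °C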
tim23-1 inh: growth inhibitors of tim23-1 mutant yeast. 1.3% of 330,000 active. AID 463212. inhibition, % at 20 µM. S. cerevisiae tim23-1 growth, BacTiter-Glo luminescence, 24 h;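 active means growth inhibition of the mutant yeast at or above 50%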;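 further: temperature-sensitive mutant grown at 25 °C; plate controls were DMSO-treated mutant yeast for no effect and medium wells lacking yeast for full effect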
Beta2AR agonist: agonists of human beta-2 adrenergic receptor inducing internalization; P07550; Am2.2-beta2AR cells, FAP receptor internalization, flow cytometry; response, % (no concentration beside the values); 0.43% of 340,000 active;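 active means response above a set limit, near 3 SD of response in nonfluorescent compounds, cut at about 42% in these data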
Target sequence (P07550 whole entry, looked up): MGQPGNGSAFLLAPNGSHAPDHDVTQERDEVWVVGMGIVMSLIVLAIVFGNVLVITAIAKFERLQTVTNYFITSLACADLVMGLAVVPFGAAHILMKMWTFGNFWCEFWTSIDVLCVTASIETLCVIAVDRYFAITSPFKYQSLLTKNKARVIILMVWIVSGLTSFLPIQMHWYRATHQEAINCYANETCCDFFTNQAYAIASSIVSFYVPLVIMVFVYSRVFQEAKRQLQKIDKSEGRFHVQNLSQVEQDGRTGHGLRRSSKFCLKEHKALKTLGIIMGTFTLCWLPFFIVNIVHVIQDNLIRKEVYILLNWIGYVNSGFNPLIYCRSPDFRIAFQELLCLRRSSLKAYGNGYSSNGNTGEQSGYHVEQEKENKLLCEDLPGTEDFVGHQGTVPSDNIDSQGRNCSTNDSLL
tim10-1 confirm: confirmation of tim10-1 mutant yeast growth inhibitors; S. cerevisiae tim10-1 ts strain growth, BacTiter-Glo, 24 h; shares compounds with tim10-1 inh; 56% of 7,400 active; inhibition, % at 20 µM;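 active means inhibition of yeast growth at or above a set limit in either of two repeat tests at 20 µM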;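 further: tim10-1 mutant grown at permissive 25 °C to find synthetic lethal compounds; 0% = DMSO yeast wells and 100% = medium wells without yeast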
TIM10 conf: confirmation of TIM10 yeast growth inhibitors; shares compounds with TIM10 inh; 63% of 4,600 active; AID 463215; inhibition, % at 10 µM; S. cerevisiae tim10 strain growth, BacTiter-Glo luminescence, 24 h;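 active means inhibition of yeast growth at or above a set limit in either of two replicates at 10 µM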;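 further: this counterscreen used the strain with wild-type TIM10; 0% = yeast with DMSO and 100% = medium wells lacking yeast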
tim23-1 confirm: tim23-1 yeast growth inhibition, confirmed; shares compounds with tim23-1 inh; S. cerevisiae tim23-1 growth, BacTiter-Glo luminescence, 24 h; inhibition, % at 20 µM; 83% of 4,400 active; AID 463218;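 active means inhibition above about 39% in either of two replicate wells at 20 µM, limit read from the data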;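 further: temperature-sensitive tim23-1 mutant grown at 25 °C; 0% = DMSO wells with yeast and 100% = medium wells without yeast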
Active calls of the source: *.

COc1ccc(C2=CC(=O)N(Nc3ccccc3)C2=O)cc1 was read as tim10-1 inh 49*, TIM10 inh 54*, tim23-1 inh 81*, tim10-1 confirm 50*, TIM10 conf 55* and tim23-1 confirm 77*.
For CCN(CC)c1nc(-c2ccccn2)nc(-c2ccccc2)c1C#N the results were PfHsp90 yeast 2 -73, tim10-1 inh 58*, TIM10 inh 60*, tim23-1 inh 58*, Beta2AR agonist -14, tim10-1 confirm 51*, TIM10 conf 65* and tim23-1 confirm 53*.
Screening COc1ccc(-c2cc(-c3cc(C)ccc3O)[nH]n2)cc1 returned PfHsp90 yeast 2 -5, tim10-1 inh 52*, TIM10 inh 51*, tim23-1 inh 69*, Beta2AR agonist 12, tim10-1 confirm 45*, TIM10 conf 45* and tim23-1 confirm -26.
Cn1nc(C(=O)NC2CCCCC2)c2c1-c1ccccc1SC2 was read as PfHsp90 yeast 2 18, tim10-1 inh 7, TIM10 inh -2, tim23-1 inh 4 and Beta2AR agonist 7.
COc1cccc(CN(C)C(=O)c2cc(-c3cccs3)nc3ccccc23)c1 was read as PfHsp90 yeast 2 28, tim10-1 inh 18, TIM10 inh 0, tim23-1 inh 33 and Beta2AR agonist 9.
For Cc1cc(C)cc(OCCn2nnc3ccccc32)c1 the results were PfHsp90 yeast 2 -44, tim10-1 inh -1, TIM10 inh -7, tim23-1 inh 20 and Beta2AR agonist -1.
Screening CC(C)(C)C(=O)OC/C(N)=N/OC(=O)c1ccc(Cl)c(Cl)c1 returned PfHsp90 yeast 2 6, tim10-1 inh 63*, TIM10 inh 77*, tim23-1 inh 84*, Beta2AR agonist 10, tim10-1 confirm 42*, TIM10 conf 86* and tim23-1 confirm 69*.
For CCN1N=C(c2ccccc2)Cn2c1nc1ccccc12 the results were PfHsp90 yeast 2 -78, tim10-1 inh 43*, TIM10 inh 28, tim23-1 inh 52*, Beta2AR agonist -2, tim10-1 confirm 44* and tim23-1 confirm 46*.
For N/C(=N\OC(=O)c1cccs1)C1(c2ccc(Cl)cc2Cl)CC1 the results were PfHsp90 yeast 2 -23, tim10-1 inh 50*, TIM10 inh 66*, tim23-1 inh 74*, Beta2AR agonist 2, tim10-1 confirm 45*, TIM10 conf 76* and tim23-1 confirm 73*.
Screening CCOC(=O)CSc1n[nH]c(-c2ccco2)n1 returned PfHsp90 yeast 2 3, tim10-1 inh 8, TIM10 inh 4, tim23-1 inh 20 and Beta2AR agonist 0.
Screening O=[N+]([O-])/C=C/c1cn(Cc2ccc(Cl)cc2)c2ccccc12 returned PfHsp90 yeast 2 inconclusive, tim10-1 inh 65*, TIM10 inh 64*, tim23-1 inh 73*, Beta2AR agonist 38, tim10-1 confirm 58*, TIM10 conf 30* and tim23-1 confirm 75*.
For OC[C@@H]1[C@@H](c2ccc(Cl)cc2)C(c2cccc(Cl)c2)=NN1c1ccccc1 the results were PfHsp90 yeast 2 -26, tim10-1 inh 20, TIM10 inh 17, tim23-1 inh 49 and Beta2AR agonist 18.
For COc1ccc(Nc2nc3ccccc3n2C)cc1 the results were PfHsp90 yeast 2 2, tim10-1 inh 8, TIM10 inh 3, tim23-1 inh 14 and Beta2AR agonist -10.
CC(/C=N/n1c(-c2ccccc2)n[nH]c1=S)=C\c1ccco1 was read as PfHsp90 yeast 2 -21, tim10-1 inh 42*, TIM10 inh 44*, tim23-1 inh 48, Beta2AR agonist 2, tim10-1 confirm 13 and TIM10 conf 41*.
For CC(=O)Nc1ccc(S(=O)(=O)N2CCc3cc4c(cc3C2)OCCCO4)cc1 the results were PfHsp90 yeast 2 -29, tim10-1 inh 3, TIM10 inh 12, tim23-1 inh 4 and Beta2AR agonist 2.
CCOc1ccccc1NC(=O)COC(=O)c1c(CC)noc1C was read as PfHsp90 yeast 2 -2, tim10-1 inh 15, TIM10 inh -2, tim23-1 inh 20 and Beta2AR agonist 2.
`CC(Nc1ccc(Cl)cc1)c1cc(Cl)ccc1O` (stereo unspecified) gave PfHsp90 yeast 2 3, tim10-1 inh 66*, TIM10 inh 29, tim23-1 inh 64*, Beta2AR agonist 4, tim10-1 confirm 58* and tim23-1 confirm 52*.
Screening COc1ccc(S(=O)(=O)N2CCN(CC(=O)Nc3sccc3C(N)=O)CC2)cc1OC returned PfHsp90 yeast 2 -1, tim10-1 inh 16, TIM10 inh 5, tim23-1 inh 10 and Beta2AR agonist 6.
COc1ccc(N/C(C)=C/C(=O)c2ccccc2)cc1 was read as PfHsp90 yeast 2 21, tim10-1 inh 1, TIM10 inh 4, tim23-1 inh 15 and Beta2AR agonist -4.
Screening Cn1nnc(NC(=S)NC(=O)c2cccc3c(Cl)cccc23)n1 returned PfHsp90 yeast 2 -36, tim10-1 inh 49*, TIM10 inh 11, tim23-1 inh 52*, Beta2AR agonist 0, tim10-1 confirm -2 and tim23-1 confirm 39*.
Screening Cc1onc(-c2ccccc2)c1-c1nc2cc(Cl)ccc2c(=O)o1 returned PfHsp90 yeast 2 7, tim10-1 inh 43*, TIM10 inh 19, tim23-1 inh 68*, Beta2AR agonist 23, tim10-1 confirm 18 and tim23-1 confirm 53*.
For Fc1cccc(-c2n[nH]c(=S)n2-c2ccccc2)c1 the results were PfHsp90 yeast 2 7, tim10-1 inh -8, TIM10 inh -15, tim23-1 inh 8 and Beta2AR agonist -8.
O=C(/C=C/c1ccccc1)Nc1ccc2c(c1)OCCO2 was read as PfHsp90 yeast 2 -15, tim10-1 inh 29, TIM10 inh 46*, tim23-1 inh 54*, Beta2AR agonist -5, TIM10 conf 22 and tim23-1 confirm 70*.
For Cc1ccc(/C=N/n2c(-c3cccc(Cl)c3)n[nH]c2=S)o1 the results were tim10-1 inh 35, TIM10 inh 42*, tim23-1 inh 44, Beta2AR agonist 6 and TIM10 conf 26.
Cc1ccc(S(=O)(=O)N2CCN(C(=O)COC(=O)/C=C/c3ccc(OC(F)F)cc3)CC2)cc1 was read as PfHsp90 yeast 2 3 and Beta2AR agonist 2.
`O=C(NNCc1ccc(O)cc1)c1ccccc1Cl` gave PfHsp90 yeast 2 -11, tim10-1 inh 6, TIM10 inh 2, tim23-1 inh 6 and Beta2AR agonist -10.
